Results from PubChem BioAssay (NCATS).
Results filed as inconclusive are left out. A call without a number means that no potency is given here. Activity calls are given as the source filed them. Calls follow the shape of the dose curve; as a rule, active = well fitted inhibition curve with a large enough effect; inconclusive = small, poorly fitted or top-dose-only effect; inactive = flat fitted curve, though single readings scatter.

test system: CP268; assay: qHTS profiling for inhibitors of Plasmodium falciparum proliferation (AID 504749); also: nearly all actives have a fitted effect of over 60% in size; details: P. falciparum in erythrocytes, SYBR Green DNA, 72 h; series mostly up to 28.7 µM
In short: (§1)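 Infected RBCs, 0.3% parasitemia/2.5% Hct final; cpd 72 h, 37 C, 5% CO2; lysis buffer with saponin/triton/SYBR Green I, o/n RT dark; FI 485/535; norm. to artemisinin (0.29 uM) and DMSO.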

Structure (SMILES) | Potency
NCCNCCNCCN | inactive
CC1(C)OC(=O)NC1=O | inactive
CCCCN(CCCC)CCCOC(=O)c1ccc(N)cc1 | inactive
O=C1c2c(O)cccc2Cc2cccc(O)c21 | inactive
CCCOC(=O)c1ccccc1 | inactive
CC12CCC(CC1)C(C)(C)O2 | inactive
CC(=O)Nc1ccc(/C=N/NC(N)=S)cc1 | inactive
CC(C)(C)NCC(O)COc1ccc(NC(=O)NC2CCCCC2)cc1 (stereo not drawn) | inactive
O=C1OC(OC(=O)c2cccnc2Nc2cccc(C(F)(F)F)c2)c2ccccc21 (stereo not drawn) | inactive
O=C1NS(=O)(=O)c2ccccc21 | inactive

test system: CP269; assay: as above; details: P. falciparum in erythrocytes, SYBR Green DNA, 72 h; series mostly up to 28.7 µM
In short: as §1

Structure (SMILES) | Potency
NC(=O)NNc1ccccc1 | inactive
O=C(O)[C@@H]1CSCN1 | inactive
COc1ccc2c(c1)C(=O)N(CCc1ccc(S(=O)(=O)NC(=O)NC3CCCCC3)cc1)C(=O)C2(C)C | inactive
CCCc1c(OCCCCc2nn[nH]n2)ccc(C(C)=O)c1O | inactive
COc1ccc2[nH]c(S(=O)Cc3ncc(C)c(OC)c3C)nc2n1 (stereo not drawn) | inactive
CCn1cc(C(=O)O)c(=O)c2cnc(N3CCNCC3)nc21 | inactive
O=C(O)COc1nn(Cc2ccccc2)c2ccccc12 | inactive
O=C1O[C@H]([C@@H](O)CO)C(O)=C1O | inactive
O=S(=O)(O)c1cc(I)c(O)c2ncccc12 | inactive
CC1=C(CC(=O)O)c2cc(F)ccc2/C1=C\c1ccc(S(C)=O)cc1 (stereo not drawn) | inactive
CCOC(=O)c1ccc(O)cc1 | inactive
O=C(O)c1ccccn1 | inactive
Cc1cc(O)cc2c1O[C@](C)(CCC[C@H](C)CCC[C@H](C)CCCC(C)C)CC2 | inactive
NCC(=O)CCC(=O)O | inactive
CC(C)(C)C(=O)NCCCC(=O)O | inactive
COc1cc2[nH]c(=O)[nH]c(=O)c2cc1OC | inactive
CCC(=O)Nc1ccc(O)cc1 | inactive

Structure (SMILES) | Potency
COc1ccc(Cl)cc1C(=O)NCCc1ccc(S(=O)(=O)NC(=O)NC2CCCCC2)cc1 | inactive
O=C1NC(=O)[C@@]2(CCOc3ccc(F)cc32)N1 | inactive
O=Cc1ccccc1C=O | inactive
CC(O)CN(CCN(CC(C)O)CC(C)O)CC(C)O (stereo not drawn) | inactive
Cc1ccc(C(C)C)cc2c(C)ccc1-2 | inactive
Nc1nc2c(ncn2CCC(CO)CO)c(=O)[nH]1 | inactive
NCCNCCNCCN | inactive
CC1(C)OC(=O)NC1=O | inactive
CCCCN(CCCC)CCCOC(=O)c1ccc(N)cc1 | inactive
O=C1c2c(O)cccc2Cc2cccc(O)c21 | inactive
CCCOC(=O)c1ccccc1 | inactive
CC12CCC(CC1)C(C)(C)O2 | inactive
CC(=O)Nc1ccc(/C=N/NC(N)=S)cc1 | inactive
CC(C)(C)NCC(O)COc1ccc(NC(=O)NC2CCCCC2)cc1 (stereo not drawn) | inactive
O=C1OC(OC(=O)c2cccnc2Nc2cccc(C(F)(F)F)c2)c2ccccc21 (stereo not drawn) | inactive
O=C1NS(=O)(=O)c2ccccc21 | inactive
